Screening results (PubChem BioAssay)
BJeLR lethal – BJeLR cell viability loss; AID 1554; inhibition, % (test concentration not listed); 300,000 tested, 0.17% active; BJeLR (HRASV12) viability, CellTiter-Glo ATP luminescence, 48 h; in the data active = inhibition above about 50%; inconclusive = no clear call, values can overlap the other calls
Autofluor counter – compound fluorescence in toxin protease inhibitor counterscreen. compound autofluorescence counterscreen, microsphere flow cytometry; active compounds read high. fluorescence intensity (no concentration beside the values). 360,000 tested, 3.1% active. AID 624483; in the data active = fluorescence intensity above about 16000; inconclusive = no clear call, values can overlap the other calls
BoNT-A LC inh2 – blocks Botulinum neurotoxin A light chain protease | multiplex microsphere protease substrate cleavage, flow cytometry | inhibition, % at 10 µM | 360,000 tested, 0.17% active
SARS 3CLpro inh – SARS-CoV 3CLpro protease inhibition. recombinant SARS-CoV 3CLpro, quenched FRET peptide cleavage. inhibition, % at 6 µM. 290,000 tested, 0.14% active. AID 1706; in the data active = inhibition above about 12%
BoNT F protease – inhibitors of Botulinum neurotoxin F light chain protease | Multiplex microsphere protease cleavage assay, flow cytometry | inhibition, % at 10 µM | 360,000 tested, 0.22% active | AID 588497; in the data active = inhibition above about 35%, passing the limit was not always enough; inconclusive = no clear call, values can overlap the other calls
Anthrax LF inh2 – anthrax lethal factor protease inhibition; inhibition, % at 10 µM; P15917; multiplex microsphere protease cleavage assay, LF; 360,000 tested, 0.12% active
Target sequence (P15917 whole entry, looked up): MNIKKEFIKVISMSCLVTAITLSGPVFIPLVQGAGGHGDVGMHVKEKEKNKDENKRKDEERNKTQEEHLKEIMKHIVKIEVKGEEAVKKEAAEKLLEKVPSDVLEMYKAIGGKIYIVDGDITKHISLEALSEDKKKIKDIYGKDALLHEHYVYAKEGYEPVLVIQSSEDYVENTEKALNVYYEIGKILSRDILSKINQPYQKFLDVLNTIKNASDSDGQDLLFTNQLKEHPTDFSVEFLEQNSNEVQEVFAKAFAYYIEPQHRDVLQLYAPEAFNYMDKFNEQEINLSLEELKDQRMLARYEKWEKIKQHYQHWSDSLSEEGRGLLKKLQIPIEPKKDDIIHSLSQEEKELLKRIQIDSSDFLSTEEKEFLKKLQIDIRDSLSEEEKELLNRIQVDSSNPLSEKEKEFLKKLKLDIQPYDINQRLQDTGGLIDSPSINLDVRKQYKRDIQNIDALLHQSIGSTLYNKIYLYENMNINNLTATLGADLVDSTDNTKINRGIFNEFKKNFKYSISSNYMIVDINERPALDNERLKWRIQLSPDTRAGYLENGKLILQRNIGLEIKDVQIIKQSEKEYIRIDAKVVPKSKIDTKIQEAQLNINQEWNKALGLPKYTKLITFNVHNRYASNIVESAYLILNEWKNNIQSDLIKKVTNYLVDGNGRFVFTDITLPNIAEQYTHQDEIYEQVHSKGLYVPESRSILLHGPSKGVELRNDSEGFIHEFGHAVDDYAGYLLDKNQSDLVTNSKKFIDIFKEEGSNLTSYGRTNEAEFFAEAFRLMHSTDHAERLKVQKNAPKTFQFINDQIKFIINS
Numbers stand for hits; – = inactive; ? = inconclusive; · = no result given. Compounds with a hit are over-represented: about 3.6% of the library has one in this group of screens. Cut-off read from the data, not from the text of the source, unless noted: active = inhibition above about 30%; inconclusive = no clear call, values can overlap the other calls; inactive = below that.

SMILES	BJeLR lethal	Autofluor counter	BoNT-A LC inh2	SARS 3CLpro inh	BoNT F protease	Anthrax LF inh2
CSc1ccc(/C=N/n2c(C)cc(C)cc2=O)cc1	–	23602	?	–	–	–
Cc1c(Cl)cccc1NC(=O)CN1CCC(C(O)(c2ccccc2)c2ccccc2)CC1	–	21085	–	–	–	–
CC(C)N(Cc1nc(-c2ccccc2)no1)C(=O)Cc1ccccc1	–	–	–	–	–	–
O=C(Nc1nccc(-c2cccs2)n1)c1ccccc1Cl	–	19543	–	–	–	–
CC(=O)c1ccc(NC(=O)CCC(=O)OCC(F)(F)C(F)F)cc1	–	20248	?	–	–	–
Cc1ccc(OCC(=O)NNC(=O)C2CC(=O)N(c3ccc4c(c3)OCCO4)C2)cc1 (stereo not given)	–	–	–	·	–	–
CC(C)(O)C#Cc1ccc(CN2CCN(Cc3ccsc3)C(CCO)C2)s1 (stereo not given)	–	–	–	–	–	–
C[C@H](NC(=O)c1nc[nH]c1C(=O)N1CCNCC1)C(=O)OC(C)(C)C	–	–	–	·	–	–
COc1ccc(CCNC(=O)/C=C/c2ccc(C)cc2)cc1OC	–	–	–	–	–	–
COc1ccc2c(c1)nc(SCC(=O)c1cccs1)n2C	–	–	–	–	–	–
CS(=O)(=O)N1CCN(C(=O)Cc2ccccc2Cl)CC1	–	–	–	–	–	–
Nc1c(Cl)cc(-c2csc(N3CCCC3c3nc4cc(Cl)c(N5CCCCC5)cc4n3CCCO)n2)cc1Cl (stereo not given)	–	–	–	·	–	–
CC(C)c1ccc(OC(=O)c2ccc3c(=O)n4c(nc3c2)CCC4)cc1	–	·	·	·	·	·
O=C(NCc1ccccc1CN1CCOCC1)c1ccc(-n2cccn2)cc1	·	–	–	·	–	–
O=C(CNS(=O)(=O)c1ccccc1)Nc1ccccc1Br	–	–	–	–	–	–
O=C1C2CC=CCC2C(=O)N1c1n[nH]c(CCc2ccccc2)n1 (stereo not given)	–	18666	?	–	–	–
CCc1noc(C)c1C(=O)N1CCN(S(=O)(=O)c2ccccc2C(F)(F)F)CC1	·	–	–	·	–	–
O=C(Nc1ccccc1)NC1(C(=O)NCc2ccco2)CCCCC1	–	17118	–	–	–	–
CCOC(=O)C(C)n1cnc2c(nnn2Cc2ccc(C)cc2)c1=O (stereo not given)	–	20875	?	–	–	–
CCOC(=O)c1sc(-c2ccccc2)cc1NC(=O)Nc1ccccc1	–	–	–	–	–	–
CCCCOC(=O)Nc1cc(OC)c(Cl)cc1OC	–	23042	–	–	–	–
O=C(CN1C(=O)CSc2ccccc21)N/N=C/c1ccco1	–	–	–	–	?	–
Cc1nn(-c2ccccc2)c2c1C(c1ccco1)C(C#N)=C(N)O2 (stereo not given)	–	23537	?	–	–	–
O=C(CCCC(=O)OCC(Cl)=C(Cl)Cl)Nc1cccc(F)c1	–	22287	–	–	–	–
CC1CCCN(CC(=O)Nc2ccc(S(=O)(=O)N3CCCCC3)cc2)C1 (stereo not given)	–	–	–	–	–	–
SMILES	BJeLR lethal	Autofluor counter	BoNT-A LC inh2	SARS 3CLpro inh	BoNT F protease	Anthrax LF inh2
Cc1ccc(C(=O)/C=C/c2ccc(-c3ccc(C)cc3)o2)cc1	–	–	41	–	–	–
CC1CCN(S(=O)(=O)c2ccc(NC(=O)Cn3nnc(-c4ccccc4)n3)cc2)CC1	–	19646	–	–	–	–
O=c1[nH]c2ccccc2c2cn(-c3ccccc3)nc12	–	–	–	–	–	–
CCCCN1C(=O)C(CC(=O)NCc2cccc3ccccc23)CC(C(=O)N(C(C)C)C(C)C)=C1C (stereo not given)	·	–	–	·	–	–
Nc1ncnc(Nc2cccc(C(F)(F)F)c2)n1	–	17187	?	–	–	–
O=C1N(CN2CCN(c3cccc(Cl)c3)CC2)c2ccccc2C12OCCCO2	–	21061	–	–	–	–
O=c1c2c(nc3c(-c4ccccc4)c[nH]n13)CCC2	–	–	–	–	–	–
O=C(NCCc1ccc2c(c1)OCCO2)c1ccccn1	–	–	–	–	–	–
CCN(CC)c1ccc(N=Cc2c(O)n(-c3ccccc3C)c(=O)[nH]c2=O)cc1	–	–	–	–	–	–
CCOC(=O)N1CCN(c2cc(N)c([N+](=O)[O-])cc2F)CC1	–	20374	–	–	–	–
CCCCCCCn1c(=N)n(CC(O)c2ccco2)c2ccccc21 (stereo not given)	–	–	?	–	?	?
CCCS(=O)(=O)NCc1cn2cccc(C)c2n1	–	–	–	–	–	–
CCCC(=O)Nc1ccc(C(=O)NNC(=O)c2cccs2)cc1	–	22535	–	–	–	–
CN(C(=O)c1cc2ccccc2oc1=O)C1(C)CCS(=O)(=O)C1 (stereo not given)	–	–	–	–	–	–
Cn1cc(/C=C/C(=O)c2ccccc2)c2ccccc21	–	–	–	–	–	–
COCCn1c(SCC(=O)OC(C)C)nnc1-c1ccccc1	–	24184	–	–	–	–
NC(=O)c1ccccc1N/C=C1\CCCCC1=O	–	–	–	–	–	–
CCOc1ccc(NC(=O)C2CCN(C(=O)NCc3ccccc3)CC2)cc1	–	22864	–	–	–	–
CN(C)C(=O)CSc1nnc(Cc2ccccc2)n1Cc1ccco1	–	–	–	–	–	–
Cc1cc(-n2nc(C)cc2C)n2nc(C)c(-c3ccc(Cl)cc3)c2n1	–	17908	–	–	–	–
Cn1c(=O)[nH]c(=O)c2c1nc(CN1CCN(c3cccc(Cl)c3)CC1)n2CCc1ccccc1	–	16970	–	–	–	–
Cc1ccc(NC(=O)COc2nc(C)cs2)cc1	–	16659	–	–	–	–
Cc1cc(C(=O)Cn2nnc3ccccc3c2=O)c(C)n1Cc1cccs1	–	–	–	–	–	–
CSCCC(NS(=O)(=O)c1ccc2c(c1)oc(=O)n2C)C(=O)NCc1cccs1 (stereo not given)	–	–	–	–	–	–
C(=N\Nc1nc2ccccc2[nH]1)/c1ccccn1	54	–	–	–	–	–
SMILES	BJeLR lethal	Autofluor counter	BoNT-A LC inh2	SARS 3CLpro inh	BoNT F protease	Anthrax LF inh2
N#CCSc1nc2cc(C(=O)N3CCC(C(N)=O)CC3)ccc2c2nc3ccccc3n12	–	20618	–	–	–	–
O=C1Nc2ccccc2C1=Nc1ccc(F)cc1	–	–	–	–	–	–
Cc1ccc(Cn2c(=O)c3ccccc3n3c(SCC(=O)N4CCCCC4C)nnc23)cc1 (stereo not given)	·	19920	?	·	–	–
COc1ccc(-c2noc(-c3cc4ccccc4oc3=O)n2)cc1	–	·	·	–	·	·
S=c1nc(-c2ccccc2)[nH]n1-c1ccccc1	–	25268	–	–	–	–
CC(=O)Nc1cccc(NC(=O)CCCC(=O)O)c1	–	18707	?	–	–	–
